In PubChem BioAssay (Tox21):
Records with an inconclusive call do not appear. Unmarked numbers belong to inactive results. Active and inactive are the calls of the source. Calls come from the whole dose curve; as a rule, active = well fitted cell-killing curve with a large enough effect in the repeat runs; inconclusive = weak or mixed curves, or effect the other way; inactive = flat fitted curve, though single readings scatter.

Experiment: qHTS RealTime-Glo MT Cell Viability Assay in HEK293 cells - 40 hour (AID 1224874); note: nearly all actives have a fitted effect of over 50% in size
Conditions: RealTime-Glo luminescence; max response: active compounds read low
Source text: U.S. Tox21 Program National Center for Advancing Translational Sciences [NCATS] NIH Chemical Genomics Center [NCGC] U.S. Environmental Protection Agency [EPA] National Institutes of Environmental Health Sciences [NIEHS] National Toxicology Program [NTP] U.S. Food and Drug Administration [FDA] Tox21 Assay Overview: Measure of cell viability is critical in the cell-base assay. Analysis of cell viability is necessary for the characterization of cell responses to cytotoxic drugs and environmental stress. A RealTime-Glo MT Cell Viability Assay to monitor cell viability in real time of continues cell culture during 40 hours of compound treatment was used to screen Tox21 10K library compounds in Hek293 cells. The RealTime-Glo MT Cell Viability Assay is a nonlytic, homogeneous, bioluminescent method to measure cell viability in real time using a simple, plate-based method. The assay involves adding NanoLuc luciferase and a cell-permeant prosubstrate to cells in culture. Viable cells reduce the proprietary prosubstrate to generate a substrate for NanoLuc luciferase. This substrate diffuses from cells into the surrounding culture medium, where it is rapidly used by the NanoLuc Enzyme to produce a luminescent signal. The signal correlates with the number of viable cells, making the assay well suited for cytotoxicity studies.
Tox21 Assay Protocol Summary: The mixture of Hek293 cell suspension and reagents were dispensed at 600cells/6 ul/well in 1536-well tissue culture treated black solid bottom plates using a Multidrop dispenser. After the assay plates were incubated at a 37 C/5% CO2 incubator for 5 hours, 23 nL of compounds dissolved in DMSO, positive and negative controls was transferred to the assay plate by a pintool work station. The plates were incubated at 37 C for 40 hours. The luminescence intensity were measured at 0h, 8h, 16h, 24h, 32h and 40h time points using ViewLux plate reader during compound treatment.
% is set by controls: 0 for no effect and ±100 for the full control effect; potency is the fitted concentration of half-maximal effect.

**Q.** Which max response does the source give for `CCCCCCCC/C=C/C(=O)O` here?
**A.** 8.87%

**Q.** Which max response does the source give for `C1=CCC2CC=CC2C1` (stereo not given) here?
**A.** 16.8%

**Q.** Which max response does the source give for `COC(=O)C1=C(C)NC(C)=C(C(=O)OC(C)(C)CN(C)CCC(c2ccccc2)c2ccccc2)C1c1cccc([N+](=O)[O-])c1` (stereo not given) here?
**A.** -18%

**Q.** For `COc1cc(S(=O)(=O)Nc2ccccc2)c(OC)cc1N`, which max response is on record?
**A.** -20.8%

**Q.** With `CC1=CC[C@@H]2C[C@H]1C2(C)C` as the molecule, how does the max response read?
**A.** 1.39%

**Q.** Which Potency does the source give for `CCCCCCCC(=O)OCCCCCC` here?
**A.** 3.47 µM (active)

**Q.** Which max response does the source give for `Nc1ccc(NC(=O)c2ccc(N)cc2)cc1` here?
**A.** -13%

**Q.** Which max response does the source give for `CC(C)N=C=NC(C)C` here?
**A.** 3.08%

**Q.** For `CNc1c2c(nn1C)CCCC2`, which max response is on record?
**A.** -3.57%

**Q.** With `CC(CN(CCN(CC(C)OCCO)CC(C)OCCO)CC(C)OCCO)OCCO` (stereo not given) as the molecule, how does the Potency read?
**A.** 23.7 µM (active)

**Q.** For `C/C(C=O)=C\c1ccccc1`, which max response is on record?
**A.** 0.492%

**Q.** For `CCOCCC(=O)OCC`, which max response is on record?
**A.** 4.01%

**Q.** With `C=C(C)C(=O)OCCC(F)(F)C(F)(F)C(F)(F)C(F)(F)C(F)(F)C(F)(F)F` as the molecule, how does the max response read?
**A.** 0.419%

**Q.** Which max response does the source give for `C[C@H](CS)C(=O)N1CCC[C@H]1C(=O)O` here?
**A.** 9.42%

**Q.** Which max response does the source give for `COc1ccc(C(=O)NCc2ccc(OCCN(C)C)cc2)cc1OC` here?
**A.** 2.93%

**Q.** Which max response does the source give for `c1ccc(CCCc2ccncc2)cc1` here?
**A.** -19.7%

**Q.** With `O=C(O)c1cccc(Oc2ccccc2)c1` as the molecule, how does the max response read?
**A.** -1.97%

**Q.** Which max response does the source give for `CCN(Cc1cccc(S(=O)(=O)O)c1)c1ccc(C(=C2C=CC(=[N+](CC)Cc3cccc(S(=O)(=O)O)c3)C=C2)c2ccc(O)cc2S(=O)(=O)[O-])cc1` here?
**A.** 8.88%

**Q.** With `Cc1ccc(Nc2c(F)cccc2Cl)c(CC(=O)O)c1` as the molecule, how does the max response read?
**A.** 5.05%

**Q.** For `O=[N+]([O-])C1(Br)COCOC1`, which Potency is on record?
**A.** 34.7 µM (active)

**Q.** With `O=C(O)CCC(=O)OC[C@@H](NC(=O)C(Cl)Cl)[C@H](O)c1ccc([N+](=O)[O-])cc1` as the molecule, how does the max response read?
**A.** 5.1%

**Q.** Which Potency does the source give for `CC(C)C(O)C(C)(C)CO` (stereo not given) here?
**A.** 0.899 µM (active)

**Q.** With `BrC(Br)C(Br)Br` as the molecule, how does the max response read?
**A.** -12.1%

**Q.** For `CCC(=O)OCc1ccc(OC)cc1`, which max response is on record?
**A.** 0.878%

**Q.** With `COc1cc(NS(=O)(=O)c2ccc(N)cc2)nc(C)n1` as the molecule, how does the max response read?
**A.** 9.67%

**Q.** With `CC1CCCO1` (stereo not given) as the molecule, how does the max response read?
**A.** 5.81%

**Q.** Which Potency does the source give for `Cc1ccc2c(c1[N+](=O)[O-])C(=O)c1ccccc1C2=O` here?
**A.** 0.958 µM (active)

**Q.** With `SCCc1cnccn1` as the molecule, how does the max response read?
**A.** 10.1%

**Q.** For `CCN(CC)CCOc1ccccc1C(=O)CCc1ccccc1`, which Potency is on record?
**A.** 10.7 µM (active)

**Q.** For `C=CCOC(=O)COCCC(C)C`, which max response is on record?
**A.** -1.87%

**Q.** With `COc1ccc(C)cc1` as the molecule, how does the max response read?
**A.** 9.25%

**Q.** With `O=C1c2ccccc2C(=O)c2c(O)ccc(O)c21` as the molecule, how does the max response read?
**A.** 5.32%

**Q.** For `O=[N+]([O-])c1ccc2ncccc2c1`, which max response is on record?
**A.** 2.13%

**Q.** For `ClC1=C(Cl)C1(Cl)Cl`, which max response is on record?
**A.** -7.96%

**Q.** Which max response does the source give for `CCCCCCC(CO)CCCC` (stereo not given) here?
**A.** 4.35%

**Q.** With `CC(=O)N[C@@H](Cc1ccc(O)cc1)C(=O)O` as the molecule, how does the max response read?
**A.** 8.17%

**Q.** For `C[C@@H]1[C@H](O)[C@@H](C)/C=C/C=C\C=C\C=C\C=C\C=C\C=C\[C@H](O[C@@H]2O[C@H](C)[C@@H](O)[C@H](N)[C@@H]2O)C[C@@H]2O[C@](O)(C[C@@H](O)C[C@@H](O)[C@H](O)CC[C@@H](O)C[C@@H](O)CC(=O)O[C@H]1C)C[C@H](O)[C@H]2C(=O)O` (stereo in doubt), which max response is on record?
**A.** -0.557%

**Q.** With `CCCCCCCCCCCCCC(=O)OCC(O)CO` (stereo not given) as the molecule, how does the max response read?
**A.** -0.733%

**Q.** With `CCN(CC)C(=O)N1CCN(C)CC1` as the molecule, how does the max response read?
**A.** 4.18%

**Q.** With `O=c1[nH][nH]c(=O)c2cc([N+](=O)[O-])ccc12` as the molecule, how does the max response read?
**A.** -11.6%
